An excerpt weighted towards active compounds, which were near 3.3% of everything screened.
SARS PLpro yeast – blocks SARS-CoV papain-like protease in a yeast assay; 330,000 compounds, 0.19% hits; Potency, µM (series often up to 32.9 µM), inactives show at the highest dose activity, positive = growth rescue, usual class: activators; S. cerevisiae expressing SARS-CoV PLpro, growth rescue; calls by dose curve; also: 0% is about no effect; nearly all actives have a fitted effect of over 55% in size
TbPYK inhibitor – blocks Trypanosoma brucei pyruvate kinase | Q57TT1 | TbPYK enzyme, Kinase-Glo Plus ATP luminescence, 45 min | Potency, µM (top dose mostly 76.8 µM), inactives show at the highest dose activity, negative = inhibition, most hits filed as inhibitors | 410,000 compounds, 0.12% hits; also: % is scaled to controls: 0 for no effect and ±100 for the full control effect; nearly all actives have a fitted effect of over 50% in size
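Readout: single end-point luminescence (Kinase-Glo Plus, 10 min). Reaction conditions were TbPYK/substrate plus 130 uM ADP, 45 min at RT, pH 7.2 TEA buffer. No-enzyme wells served as controls, and data were normalized before concentration-response fitting.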
AmpC inh detg – blocks E. coli AmpC beta-lactamase in detergent assay; P00811; Potency, µM (titrated, usually from 114 µM), without a hit: top-dose activity change, negative = inhibition, most hits filed as inhibitors; AmpC hydrolysis of nitrocefin, absorbance 480 nm, 0.01% Triton; 370,000 compounds, 0.041% hits;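 also: 0% = no-compound wells and -100% = no-enzyme wells; nearly all actives have a fitted effect of over 25% in size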
Target sequence (P00811 whole entry, looked up): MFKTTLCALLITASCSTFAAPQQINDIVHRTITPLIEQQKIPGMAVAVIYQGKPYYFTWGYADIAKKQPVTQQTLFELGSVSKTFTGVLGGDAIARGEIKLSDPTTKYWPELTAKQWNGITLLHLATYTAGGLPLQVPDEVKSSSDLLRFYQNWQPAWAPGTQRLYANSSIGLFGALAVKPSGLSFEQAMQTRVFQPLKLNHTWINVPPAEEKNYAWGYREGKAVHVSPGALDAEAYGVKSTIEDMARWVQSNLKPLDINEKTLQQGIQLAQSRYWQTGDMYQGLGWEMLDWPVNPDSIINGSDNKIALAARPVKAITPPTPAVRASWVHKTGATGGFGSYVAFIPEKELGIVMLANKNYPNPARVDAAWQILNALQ
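20 mM phosphate pH 7.0 + 0.01% (detergent screen) or 0.0001% Triton X-100; 5.3 nM AmpC reagent; cpd preinc 15 min RT; nitrocefin (800 uM stock) to start; A480 q20 s × 4 min; Activity was normalised to no-enzyme and no-compound control wells.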
AmpC no deterg – blocks E. coli AmpC beta-lactamase in detergent-free assay; AmpC nitrocefin hydrolysis, absorbance 480 nm, 0.0001% Triton; Potency, µM (doses to about 57.1 µM), for inactives: at the top dose activity change, negative = inhibition, usual class: inhibitors; 330,000 compounds, 0.52% hits; AID 485341;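 also: plate controls were no compound for no effect and no enzyme for full effect; nearly all actives have a fitted effect of over 20% in size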
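20 mM phosphate pH 7.0 + 0.01% (detergent screen) or 0.0001% Triton X-100; 5.3 nM AmpC reagent; cpd preinc 15 min RT; nitrocefin (800 uM stock) to start; A480 q20 s × 4 min; Activity was normalised to no-enzyme and no-compound control wells.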
Sm TGR inh – S. mansoni TGR enzyme inhibition; Q962Y6; purified TGR, DTNB reduction, TNB absorbance 405 nm; Potency, µM (doses to about 114 µM), inactives show at the top dose activity change, negative = inhibition, most hits filed as inhibitors; 360,000 compounds, 3% hits; also: % is scaled to controls: 0 for no effect and ±100 for the full control effect; nearly all actives have a fitted effect of over 60% in size
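First, TGR (20 nM dispensed) and NADPH were mixed with compound. Second, a 15 min room-temperature incubation followed. Third, further NADPH and then DTNB were added to start the reaction. Finally, TNB absorbance was monitored kinetically.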
RE007 growth inh – less growth of the S. pombe RE007 Vpr strain; 360,000 compounds, 0.21% hits; S. pombe RE007 Vpr strain, BacTiter-Glo ATP luminescence, 24 h; Potency, µM (doses to about 92.2 µM), for inactives: at the top dose activity change, negative = less growth, hits mostly inhibitors; active = well fitted falling curve with a large enough effect; inconclusive = small, poorly fitted or top-dose-only effect; inactive = no such curve, though single readings can be large or run the other way; also: % is scaled to controls: 0 for no effect and ±100 for the full control effect; nearly all actives have a fitted effect of over 50% in size
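Fission yeast RE007 carrying one integrated HIV-1 vpr copy, seeded at OD 0.01 in PMG+AL medium with 23 nL pinned compound. Grown 24 h at 30 degrees; viability read by BacTiter-Glo luminescence after 5 min.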
Active calls of the source: *; u = inconclusive; x = no result shown; [ ] = dose if it differs, or a comment. Unless noted, calls follow the shape of the dose curve; as a rule, active = well fitted curve in the direction sought with a large enough effect; inconclusive = small, poorly fitted or top-dose-only effect, or another doubt; inactive = no such curve, though single readings can be large; an effect the other way counts as inactive or inconclusive. Potency is read from the fitted curve at half-maximal effect.

SMILES	SARS PLpro yeast	TbPYK inhibitor	AmpC inh detg	AmpC no deterg	Sm TGR inh	RE007 growth inh
CCn1cc(C(=O)NCc2ccc(C)cc2)c(=O)c2cc(S(=O)(=O)N(C)C3CCCCC3)ccc21	x	0.0%	4.2%	x	u	x
O=C(Sc1ccc(Cl)cc1)c1ccccn1	x	-6.8%	x	x	x	22.4µM*
Cc1cccc(NC(=O)CCCn2nc(C)c3c(C)n(-c4ccccc4)nc3c2=O)c1C	x	-1.8%	-6.7%	x	-5.2%	x
CN(C)c1ccc(NC(=O)/C=C/c2ccccc2Cl)cc1	0.9%	-13.2%	u	2.51µM*	-6.8%	-8.3%
O=C(c1ccc(S(=O)(=O)c2cccc(Cl)c2)c([N+](=O)[O-])c1)N1CCN(c2ccccn2)CC1	-4.2%	0.6%	7.5%	31.5%	3.55µM*	-15.8%
FC(F)(F)c1ccccc1NC(=S)Nc1cccc(Cl)c1	-0.7%	-1.3%	-0.8%	-7.6%[2.29 µM]	25.1µM*	-11.1%
O=C(c1ccc(CS(=O)(=O)c2ccc(Br)cc2)o1)N1CCC2(CC1)OCCO2	-1.6%	-7.4%	-5.8%	-15.1%	35.5µM*	-8.1%
CN1c2ccsc2/C(=N/Nc2ccccc2)CS1(=O)=O	-7.2%	-13.4%	u	-19.8%	u	44.7µM*
COc1ccccc1N1C(=O)NC(=O)/C(=C/c2ccc([N+](=O)[O-])s2)C1=O	-0.7%	u	-1.3%	-27.5%	5.62µM*	-28.0%
O=C(NCc1ccco1)c1sc2cc(Cl)ccc2c1Cl	-19.8%	7.2%	-13.8%	-25.7%	39.8µM*	u
COc1ccc(-c2ccn(-c3cccc(F)n3)n2)cc1	-3.2%	-0.5%	5.0%	-27.4%	28.2µM*	-15.8%
O=C(/C=C/c1ccco1)Nc1cccc(C(=O)Nc2ccccc2C(=O)O)c1	0.6%	u	0.1%	-46.5%	3.98µM*	4.6%
Oc1cccc(NC(=S)Nc2ccccc2)c1	0.6%	2.6%	-4.9%	-23.0%	15.8µM*	-2.5%
CC(=O)c1ccc(NC(=O)Nc2ccc(S(=O)(=O)N3CCCC3)cc2)cc1	1.5%	-8.9%	-5.7%	14.1µM*	-15.1%	7.8%
COc1ccc2[nH]c(=O)cc(C(=O)O)c2c1	-0.9%	-2.1%	0.5%	-12.8%	-5.7%	-2.3%
Cc1ccc(C2/C(=C(/O)c3ccccc3)C(=O)C(=O)N2CCN2CCOCC2)o1 (stereo not drawn)	-5.7%	-12.2%	4.2%	-10.0%	44.7µM*	-7.7%
COc1cc(OC)cc(C(=O)NC(=S)Nc2ccc(N3CCCC3)cc2)c1	-6.9%	-7.9%	u	-10.4%	89.1µM*	-4.1%
CC(=O)c1cccc(CN2CCN(Cc3ccc(F)cc3)C(CCO)C2)c1 (stereo not drawn)	0.5%	5.8%	4.3%	19.0%	44.7µM*	-5.7%
Cc1ccccc1OCC(=O)Nc1ccc(N2CCOCC2)cc1N1CCOCC1	1.6%[6.58 µM]	-7.9%	-7.3%	168.1%	-20.1%	7.6%
CCOc1ccc(CCNC(=O)CS(=O)Cc2nc(-c3ccc(C)cc3)oc2C)cc1 (stereo not drawn)	0.6%	6.2%	-4.4%	128.9%	22.4µM*	-10.7%
Cc1cccc(N(CC(=O)NCCSc2ccc(Cl)cc2)S(C)(=O)=O)c1C	x	0.1%	-3.5%	x	9.7%	x
CC(C)(C)OC(=O)CN(Cc1ccc(Cl)cc1)Cc1ccc([N+](=O)[O-])s1	x	1.2%	x	x	x	x
O=C(O)CSc1cc(NS(=O)(=O)c2ccc(Cl)cc2)c2ccccc2c1O	-12.0%	u	4.7%	-45.8%	7.08µM*	u
CCOC(=O)c1c(NC(=O)CSc2nnc(-c3c[nH]c4ccccc34)n2CC)sc2c1CCCC2	4.2%	-2.5%	-5.2%	1.41µM*	-9.9%	2.5%
C=CCSc1nnc(Cc2cc(=O)[nH]c(=O)[nH]2)n1-c1cc(C)ccc1C	5.1%	0.7%	-10.8%	0.4%	22.4µM*	7.7%
SMILES	SARS PLpro yeast	TbPYK inhibitor	AmpC inh detg	AmpC no deterg	Sm TGR inh	RE007 growth inh
NC(=O)CSc1nnnn1-c1cccc(O)c1	x	4.2%	-3.9%	x	3.0%	x
COc1cc(OC)c(C2CC(=O)N3CN(C)CSC3=C2C#N)cc1OC (stereo not drawn)	-0.5%	u	u	-18.0%	u	-7.7%
CC1(C)CC(=O)C2=C(C1)N(c1ccccc1)C(=O)C(C(=O)OCc1ccccc1)C2 (stereo not drawn)	x	0.1%	x	x	x	1.5%
CCOC(=O)c1[nH]c(=O)[nH]c1COC(=O)c1cc2ccccc2o1	7.7%	6.6%	-4.3%	-22.3%	4.47µM*	21.4%
CC(C)c1ccc(Nc2c(-c3ccc(N(C)C)cc3)nc3cnccn23)cc1	x	-2.0%	-5.4%	x	-5.4%	x
COc1ccc(S(=O)(=O)Nc2cc(SCC(=O)O)c(O)c3ccccc23)cc1	-10.5%	u	-5.8%	-35.3%	3.55µM*	-25.7%
CN1CCCN(C(=O)c2ccccc2Cl)CC1	-0.1%	-8.0%	-2.0%	-2.7%	0.0%	-11.4%
O=C(N/N=C/c1ccncc1)c1cccs1	-1.1%	5.5%	-15.0%	-26.5%	2.3%	-11.4%
COc1cccc(Nc2ncc3nc(-c4ccccc4)c(=O)n(C[C@H]4CCCO4)c3n2)c1	x	0.6%	x	x	x	x
Cc1cccc(Cn2c(SCc3ccc(C(=O)N4CCCCCC4)cc3)nc3ccncc32)c1	x	2.1%	-13.3%	x	-9.7%	x
COc1ccc(/C=C2/C(=O)NC(=S)N(C3CC3)C2=O)cc1CN1C(=O)c2ccccc2C1=O	u	u	-5.5%	-35.2%	11.2µM*	-3.0%
CCNC(=S)N(Cc1ccco1)Cc1cc2cc3c(cc2[nH]c1=O)OCCO3	2.1%	5.2%	-12.3%	-33.7%	-23.6%	5.5%
CCC1(C)Cc2c(sc(NC(=S)NC(=O)c3ccccc3)c2C#N)CO1 (stereo not drawn)	-29.6%	0.4%	-14.4%	-14.1%	u	1.9%
Cc1ccc(NS(=O)(=O)c2ccc(-c3cnc(C4CC4)o3)cc2)cc1N(C)C	x	2.9%	6.2%	x	1.7%	x
CC(CCc1ccccc1)NC(=O)CSc1n[nH]c(-c2ccc(F)cc2)n1 (stereo not drawn)	x	0.7%	-2.5%	x	1.0%	x
Cc1c(NC(=O)Nc2ccc(Cl)c(C(F)(F)F)c2)c(=O)n(-c2ccccc2)n1C	x	-27.2%	9.3%	x	5.6%	x
Fc1ccc(C2CC(c3ccco3)=Nc3ccccc3S2)cc1 (stereo not drawn)	-32.1%	3.6%	-8.5%	-19.3%	-1.6%	25.1µM*

Assay outcomes deposited in PubChem BioAssay by National Center for Advancing Translational Sciences (NCATS).
